The campaign covered roughly 5,500 compounds. About 2,000 (36%) were called active. About 18% were inconclusive and are not listed. Cut-off read from the data, not from the text of the source: active = normalized growth mostly below about 0.91 (no sharp cut-off); inconclusive = no clear call, values can overlap the other calls; inactive = mostly above about 0.92. This is one part of the list.
Experiment: chemical genetic growth profiling, strain panel (AID 1159580);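 note: tested at 20 µM; growth read once vehicle control cultures reached saturation at 30 °C; 1 = growth at the plate median or of vehicle wells; lower values mean less growth of the strain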
Conditions: S. cerevisiae deletion strains, growth OD
[1] = locus YCL061C, strain MRC1, stronger effect = lower value
[2] = locus YHR030C, strain SLT2, stronger effect = lower value

Measured: normalized growth

CC(C)NCC(O)COc1ccc(COCCOC(C)C)cc1 (stereo unspecified)
inactive: locus YAL021C, strain ccr4, stronger effect = lower value 1 | locus YAL026C, strain drs2, stronger effect = lower value 1.01 | locus YAL030W, strain snc1, stronger effect = lower value 0.998 | locus YBL061C, strain skt5, stronger effect = lower value 0.997 | locus YBR009C, strain hhf1, stronger effect = lower value 0.998 | locus YBR023C, strain chs3, stronger effect = lower value 0.998 | locus YBR171W, strain sec66, stronger effect = lower value 1 | locus YBR231C, strain swc5, stronger effect = lower value 1 | locus YBR279W, strain paf1, stronger effect = lower value 1 | locus YCL011C, strain gbp2, stronger effect = lower value 1.01 | locus YCL016C, strain dcc1, stronger effect = lower value 0.999 | [1] 1 | locus YCL069W, strain vba3, stronger effect = lower value 1 | locus YCR088W, strain abp1, stronger effect = lower value 0.997 | locus YDL005C, strain med2, stronger effect = lower value 1 | locus YDL040C, strain nat1, stronger effect = lower value 1 | locus YDR001C, strain nth1, stronger effect = lower value 1.01 | locus YDR069C, strain doa4, stronger effect = lower value 1.02 | locus YDR137W, strain rgp1, stronger effect = lower value 1.02 | locus YDR159W, strain sac3, stronger effect = lower value 0.979 | locus YDR195W, strain ref2 0.97 | locus YDR297W, strain sur2, stronger effect = lower value 1.01 | locus YDR334W, strain swr1, stronger effect = lower value 1 | locus YDR335W, strain msn5, stronger effect = lower value 1 | locus YDR392W, strain spt3, stronger effect = lower value 0.947 | locus YEL003W, strain gim4, stronger effect = lower value 1 | locus YEL037C, strain rad23, stronger effect = lower value 1.02 | locus YEL061C, strain CIN8 (second series), stronger effect = lower value 1 | locus YER015W, strain faa2, stronger effect = lower value 0.995 | locus YER016W, strain bim1, stronger effect = lower value 0.988 | locus YER111C, strain swi4, stronger effect = lower value 1 | locus YER155C, strain BEM2 (second series), stronger effect = lower value 1 | locus YFR010W, strain ubp6, stronger effect = lower value 1.03 | locus YGL167C, strain pmr1, stronger effect = lower value 1.01 | locus YGL173C, strain kem1, stronger effect = lower value 1 | locus YGL227W, strain vid30, stronger effect = lower value 1 | locus YGL240W, strain doc1, stronger effect = lower value 1 | locus YGL253W, strain hxk2, stronger effect = lower value 0.999 | locus YHR013C, strain ard1, stronger effect = lower value 0.995 | locus YHR027C, strain rpn1, stronger effect = lower value 0.999 | [2] 1.04 | locus YHR079C, strain IRE1, stronger effect = lower value 1.05 | locus YHR142W, strain chs7, stronger effect = lower value 1.01 | locus YJL092W, strain hpr5, stronger effect = lower value 0.994 | locus YJL095W, strain BCK1 (second series), stronger effect = lower value 1 | locus YJL095W, strain BCK1, stronger effect = lower value 0.976 | locus YJL115W, strain asf1, stronger effect = lower value 0.999 | locus YJL129C, strain trk1, stronger effect = lower value 1 | locus YJL154C, strain vps35, stronger effect = lower value 1.01 | locus YJL164C, strain tpk1, stronger effect = lower value 1.01 | locus YJL166W, strain qcr8, stronger effect = lower value 1.01 | locus YJL187C, strain SWE1, stronger effect = lower value 1.01 | locus YJR066W, strain TOR1, stronger effect = lower value 0.987 | locus YKL160W, strain elf1, stronger effect = lower value 1 | locus YKR026C, strain gcn3, stronger effect = lower value 0.986 | locus YKR091W, strain srl3, stronger effect = lower value 1 | locus YLL001W, strain dnm1, stronger effect = lower value 0.983 | locus YLL026W, stronger effect = lower value 0.998 | locus YLL041C, strain sdh2, stronger effect = lower value 1 | locus YLR027C, strain aat2, stronger effect = lower value 0.998 | locus YLR113W, strain HOG1, stronger effect = lower value 0.984 | locus YLR221C, strain rsa3, stronger effect = lower value 1.01 | locus YLR258W, strain gsy2, stronger effect = lower value 0.999 | locus YLR262C, strain YPT6 (second series), stronger effect = lower value 1.01 | locus YLR320W, strain mms22, stronger effect = lower value 0.999 | locus YLR342W, strain FKS1, stronger effect = lower value 1 | locus YLR357W, strain rsc2, stronger effect = lower value 0.982 | locus YLR370C, strain arc18, stronger effect = lower value 1 | locus YLR384C, strain iki3, stronger effect = lower value 0.999 | locus YML120C, strain ndi1, stronger effect = lower value 0.984 | locus YMR058W, strain fet3, stronger effect = lower value 1.01 | locus YMR125W, strain sto1, stronger effect = lower value 0.994 | locus YMR129W, stronger effect = lower value 1 | locus YMR205C, strain PFK2, stronger effect = lower value 0.981 | locus YMR231W, strain pep5, stronger effect = lower value 0.998 | locus YNL071W, strain lat1, stronger effect = lower value 1.01 | locus YNL183C, strain NPR1, stronger effect = lower value 0.996 | locus YNL209W, strain ssb2, stronger effect = lower value 1 | locus YNL248C, strain rpa49, stronger effect = lower value 0.999 | locus YNL322C, strain KRE1 (second series), stronger effect = lower value 0.987 | locus YNR049C, strain mso1, stronger effect = lower value 1 | locus YOR001W, strain rrp6, stronger effect = lower value 1 | locus YOR070C, strain gyp1, stronger effect = lower value 1.01 | locus YOR080W, strain dia2, stronger effect = lower value 0.997 | locus YOR083W, strain WHI5, stronger effect = lower value 1 | locus YOR106W, strain vam3, stronger effect = lower value 1.01 | locus YOR231W, strain MKK1, stronger effect = lower value 1.03 | locus YOR265W, strain rbl2, stronger effect = lower value 1.03 | locus YOR270C, strain vph1, stronger effect = lower value 1.01 | locus YOR290C, strain snf2, stronger effect = lower value 1 | locus YPL051W, strain arl3, stronger effect = lower value 1 | locus YPL078C, strain atp4, stronger effect = lower value 1.01 | locus YPL106C, strain sse1, stronger effect = lower value 1 | locus YPL240C, strain hsp82, stronger effect = lower value 1.01 | locus YPL256C, strain CLN2, stronger effect = lower value 1.03

O=c1[nH]cnc2ccsc12
inactive: locus YAL013W, strain DEP1, stronger effect = lower value 1.01 | locus YBR229C, strain ROT2, stronger effect = lower value 1.02 | [1] 0.998 | locus YDL101C, strain DUN1, stronger effect = lower value 1 | locus YDR150W, strain NUM1, stronger effect = lower value 1.03 | locus YEL061C, strain CIN8, stronger effect = lower value 1.02 | locus YGR078C, strain PAC10, stronger effect = lower value 0.998 | [2] 1.05 | locus YHR087W, strain rtc3, stronger effect = lower value 1 | locus YJR043C, strain POL32, stronger effect = lower value 0.996 | locus YJR075W, strain HOC1, stronger effect = lower value 1.03 | locus YLR039C, strain RIC1, stronger effect = lower value 0.985 | locus YLR058C, strain SHM2 (second series), stronger effect = lower value 1.03 | locus YLR085C, strain ARP6, stronger effect = lower value 1.04 | locus YLR262C, strain YPT6, stronger effect = lower value 0.982 | locus YML094W, strain GIM5, stronger effect = lower value 1.03 | locus YMR219W, strain ESC1, stronger effect = lower value 1.01 | locus YMR263W, strain SAP30, stronger effect = lower value 1.04 | locus YNL128W, strain TEP1, stronger effect = lower value 1.02 | locus YNL153C, strain GIM3, stronger effect = lower value 1.02 | locus YNL298W, strain CLA4 (second series), stronger effect = lower value 1.01 | locus YNL322C, strain KRE1, stronger effect = lower value 0.993 | locus YNR030W, strain Alg12, stronger effect = lower value 1.01 | locus YPL055C, strain LGE1, stronger effect = lower value 1.09 | locus YPL241C, strain CIN2, stronger effect = lower value 1.02 | locus YPR135W, strain CTF4, stronger effect = lower value 1.34
